Laboratory results: PMC7862700, “An all-to-all approach to the identification of sequence-specific readers for epigenetic DNA modifications on cytosine”

Columns and labels:
Experiment in all cases: DAPPL (digital affinity profiling via proximity ligation, sequencing); 10 mM Tris-HCl pH 7.5, 50 mM NaCl, 1 mM DTT, 4% glycerol, room temperature, 30 min; GST-TFs on glutathione beads, 16-mer random dsDNA library, 0.1% formaldehyde crosslink after washing; high values mean tight binding
Conditions in all cases: protein: recombinant; tags: N-terminal GST; dsDNA, one strand shown
FLI1 = target: T1, FLI1 (Homo sapiens, UniProt Q01543 1-452)
T1 sequence: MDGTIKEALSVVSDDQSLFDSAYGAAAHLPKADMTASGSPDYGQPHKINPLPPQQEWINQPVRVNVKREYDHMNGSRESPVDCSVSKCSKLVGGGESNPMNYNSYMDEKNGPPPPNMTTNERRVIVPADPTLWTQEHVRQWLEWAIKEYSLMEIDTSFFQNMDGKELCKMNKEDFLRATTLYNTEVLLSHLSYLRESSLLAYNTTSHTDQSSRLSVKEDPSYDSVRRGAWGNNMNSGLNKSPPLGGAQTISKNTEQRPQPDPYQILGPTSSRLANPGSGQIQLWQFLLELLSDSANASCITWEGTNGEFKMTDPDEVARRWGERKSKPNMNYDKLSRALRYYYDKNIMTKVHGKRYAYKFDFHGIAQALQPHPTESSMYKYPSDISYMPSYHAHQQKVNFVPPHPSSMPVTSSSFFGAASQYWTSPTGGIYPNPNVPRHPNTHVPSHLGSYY
Outline: (§1)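 Human transcription factors carrying a GST fusion were produced in yeast, bound to glutathione beads, tagged with DNA barcodes and pooled together with a tag-only sample. Each pool was held with 200 nmole of a random double-stranded 16-mer DNA library in Tris/NaCl/DTT/glycerol buffer for 30 min at room temperature, then washed, crosslinked in 0.1% formaldehyde, proximity-ligated with BsaI/T4 ligase (1 h, 37 °C), PCR-amplified and sequenced on an Illumina NextSeq500. Binding signal is the read frequency of each hexamer for a given factor divided by its frequency in the tag-only sample.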

ELK1 = target: T2, ELK1 (Homo sapiens, UniProt P19419 1-428)
T2 sequence: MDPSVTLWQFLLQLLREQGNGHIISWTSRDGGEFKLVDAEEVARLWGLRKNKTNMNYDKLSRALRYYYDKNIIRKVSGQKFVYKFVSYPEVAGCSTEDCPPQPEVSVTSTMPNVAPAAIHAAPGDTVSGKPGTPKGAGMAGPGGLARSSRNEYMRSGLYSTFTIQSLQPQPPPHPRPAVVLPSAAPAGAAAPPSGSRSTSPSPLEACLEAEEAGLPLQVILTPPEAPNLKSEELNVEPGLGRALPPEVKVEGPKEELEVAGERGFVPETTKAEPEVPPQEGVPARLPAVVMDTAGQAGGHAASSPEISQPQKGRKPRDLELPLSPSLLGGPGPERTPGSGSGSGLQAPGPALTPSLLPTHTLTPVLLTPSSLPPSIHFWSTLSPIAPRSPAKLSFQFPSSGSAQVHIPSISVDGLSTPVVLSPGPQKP
Outline: as §1

GABPA = target: T3, GABPA (Homo sapiens, UniProt Q06546 1-454)
T3 sequence: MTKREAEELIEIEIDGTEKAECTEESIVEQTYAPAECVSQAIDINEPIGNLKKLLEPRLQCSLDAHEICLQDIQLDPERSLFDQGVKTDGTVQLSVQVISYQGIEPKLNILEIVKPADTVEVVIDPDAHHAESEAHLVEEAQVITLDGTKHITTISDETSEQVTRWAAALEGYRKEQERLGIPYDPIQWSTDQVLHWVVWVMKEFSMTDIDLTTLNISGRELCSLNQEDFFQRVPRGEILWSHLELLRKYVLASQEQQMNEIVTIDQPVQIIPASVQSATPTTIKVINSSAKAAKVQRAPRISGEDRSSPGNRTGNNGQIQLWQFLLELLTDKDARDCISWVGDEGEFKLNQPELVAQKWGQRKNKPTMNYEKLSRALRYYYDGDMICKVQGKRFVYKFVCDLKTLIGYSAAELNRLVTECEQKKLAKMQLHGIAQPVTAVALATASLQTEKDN
Outline: as §1

ERG = target: T4, ERG (Homo sapiens, UniProt P11308 1-479)
T4 sequence: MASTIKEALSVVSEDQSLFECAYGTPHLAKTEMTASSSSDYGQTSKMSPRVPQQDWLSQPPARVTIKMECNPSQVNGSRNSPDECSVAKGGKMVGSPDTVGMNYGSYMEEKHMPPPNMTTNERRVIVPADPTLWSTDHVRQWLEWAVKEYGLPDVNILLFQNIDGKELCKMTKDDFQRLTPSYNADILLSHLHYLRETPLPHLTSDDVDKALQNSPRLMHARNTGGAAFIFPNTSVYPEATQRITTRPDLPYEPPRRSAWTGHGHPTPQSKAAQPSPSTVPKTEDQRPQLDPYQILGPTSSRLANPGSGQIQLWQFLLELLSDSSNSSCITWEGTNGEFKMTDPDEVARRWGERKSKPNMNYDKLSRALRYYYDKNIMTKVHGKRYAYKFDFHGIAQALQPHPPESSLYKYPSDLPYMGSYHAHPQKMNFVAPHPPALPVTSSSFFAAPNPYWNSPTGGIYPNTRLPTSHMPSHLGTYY
Outline: as §1

ELF1 = ELF1 (Homo sapiens, UniProt P32519 1-619)
ELF1, sequence (P32519 whole entry): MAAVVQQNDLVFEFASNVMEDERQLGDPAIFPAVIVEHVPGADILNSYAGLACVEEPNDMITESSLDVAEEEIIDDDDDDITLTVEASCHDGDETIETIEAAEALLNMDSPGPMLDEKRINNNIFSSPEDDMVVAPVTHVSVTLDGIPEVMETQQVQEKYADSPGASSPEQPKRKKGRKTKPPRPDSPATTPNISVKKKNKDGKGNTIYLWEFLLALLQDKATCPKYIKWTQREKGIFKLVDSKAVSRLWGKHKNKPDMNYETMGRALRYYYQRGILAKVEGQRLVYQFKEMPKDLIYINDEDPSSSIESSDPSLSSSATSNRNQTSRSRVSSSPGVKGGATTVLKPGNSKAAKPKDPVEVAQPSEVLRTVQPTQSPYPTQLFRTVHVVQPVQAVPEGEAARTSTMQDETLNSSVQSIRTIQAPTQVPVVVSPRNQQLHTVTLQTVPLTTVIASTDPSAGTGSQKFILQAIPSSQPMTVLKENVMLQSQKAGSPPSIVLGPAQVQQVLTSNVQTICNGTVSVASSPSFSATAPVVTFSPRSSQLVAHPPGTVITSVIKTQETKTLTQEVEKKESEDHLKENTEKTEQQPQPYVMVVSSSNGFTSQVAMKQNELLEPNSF
Outline: as §1

EHF = target: T5, EHF (Homo sapiens, UniProt Q9NZC4 1-300)
T5 sequence: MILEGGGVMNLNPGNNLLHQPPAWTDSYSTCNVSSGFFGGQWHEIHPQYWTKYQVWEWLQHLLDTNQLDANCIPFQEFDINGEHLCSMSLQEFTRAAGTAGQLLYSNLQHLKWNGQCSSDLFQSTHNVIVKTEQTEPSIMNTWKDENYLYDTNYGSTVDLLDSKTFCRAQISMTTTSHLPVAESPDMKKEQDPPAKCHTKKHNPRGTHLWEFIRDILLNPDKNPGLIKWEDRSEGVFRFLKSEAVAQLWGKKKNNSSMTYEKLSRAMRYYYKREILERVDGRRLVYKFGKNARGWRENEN
Outline: as §1

SPI1 = SPI1 (Homo sapiens, UniProt P17947 1-270)
Outline: as §1

SPIB = SPIB (Homo sapiens, UniProt Q01892 1-262)
SPIB, sequence (Q01892 whole entry): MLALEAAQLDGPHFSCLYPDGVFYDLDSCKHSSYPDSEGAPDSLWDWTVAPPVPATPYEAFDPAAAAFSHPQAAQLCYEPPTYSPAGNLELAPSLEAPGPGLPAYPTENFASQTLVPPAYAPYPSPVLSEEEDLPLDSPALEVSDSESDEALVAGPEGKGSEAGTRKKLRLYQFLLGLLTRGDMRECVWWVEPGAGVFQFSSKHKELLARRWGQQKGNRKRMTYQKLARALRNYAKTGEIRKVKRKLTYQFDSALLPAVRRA
Outline: as §1

ELK3 = target: T6, ELK3 (Homo sapiens, UniProt P41970 1-407)
T6 sequence: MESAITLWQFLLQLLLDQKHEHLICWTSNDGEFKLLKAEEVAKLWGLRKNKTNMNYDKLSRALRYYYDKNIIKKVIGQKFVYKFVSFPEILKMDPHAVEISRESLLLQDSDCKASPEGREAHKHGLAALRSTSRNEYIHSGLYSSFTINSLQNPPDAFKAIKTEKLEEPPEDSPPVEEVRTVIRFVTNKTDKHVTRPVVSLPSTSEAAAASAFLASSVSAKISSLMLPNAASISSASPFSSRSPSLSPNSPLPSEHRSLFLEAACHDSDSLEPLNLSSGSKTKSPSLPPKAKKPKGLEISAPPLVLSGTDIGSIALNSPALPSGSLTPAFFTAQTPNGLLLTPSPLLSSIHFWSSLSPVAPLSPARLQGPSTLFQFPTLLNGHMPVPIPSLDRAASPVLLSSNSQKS
Outline: as §1

Row | Sequence | binding signal (FLI1) | binding signal (ELK1) | binding signal (GABPA) | binding signal (ERG) | binding signal (ELF1) | binding signal (EHF) | binding signal (SPI1) | binding signal (SPIB) | binding signal (ELK3)
1 | CGCTTC | 1.94 fold enrichment (6-mer frequency, TF over GST control) | 2.2 fold enrichment (6-mer frequency, TF over GST control) | 1.99 fold enrichment (6-mer frequency, TF over GST control) | 2.07 fold enrichment (6-mer frequency, TF over GST control) | 2.04 fold enrichment (6-mer frequency, TF over GST control) | 2.16 fold enrichment (6-mer frequency, TF over GST control) | 2 fold enrichment (6-mer frequency, TF over GST control) | 2.05 fold enrichment (6-mer frequency, TF over GST control) | 2.29 fold enrichment (6-mer frequency, TF over GST control)
2 | CTTCTG | 1.48 fold enrichment (6-mer frequency, TF over GST control) | 1.34 fold enrichment (6-mer frequency, TF over GST control) | 1.26 fold enrichment (6-mer frequency, TF over GST control) | 1.3 fold enrichment (6-mer frequency, TF over GST control) | 1.34 fold enrichment (6-mer frequency, TF over GST control) | 1.27 fold enrichment (6-mer frequency, TF over GST control) | 1.36 fold enrichment (6-mer frequency, TF over GST control) | 1.32 fold enrichment (6-mer frequency, TF over GST control) | 1.4 fold enrichment (6-mer frequency, TF over GST control)
3 | TTTAAC | 1.18 fold enrichment (6-mer frequency, TF over GST control) | 1.16 fold enrichment (6-mer frequency, TF over GST control) | 1.08 fold enrichment (6-mer frequency, TF over GST control) | 1.13 fold enrichment (6-mer frequency, TF over GST control) | 1.21 fold enrichment (6-mer frequency, TF over GST control) | 1.1 fold enrichment (6-mer frequency, TF over GST control) | 1.19 fold enrichment (6-mer frequency, TF over GST control) | 1.14 fold enrichment (6-mer frequency, TF over GST control) | 1.21 fold enrichment (6-mer frequency, TF over GST control)
4 | CATCCT | 1.68 fold enrichment (6-mer frequency, TF over GST control) | 1.65 fold enrichment (6-mer frequency, TF over GST control) | 1.51 fold enrichment (6-mer frequency, TF over GST control) | 1.75 fold enrichment (6-mer frequency, TF over GST control) | 1.64 fold enrichment (6-mer frequency, TF over GST control) | 1.62 fold enrichment (6-mer frequency, TF over GST control) | 1.59 fold enrichment (6-mer frequency, TF over GST control) | 1.7 fold enrichment (6-mer frequency, TF over GST control) | 1.68 fold enrichment (6-mer frequency, TF over GST control)
5 | AATAAG | 1.22 fold enrichment (6-mer frequency, TF over GST control) | 1.21 fold enrichment (6-mer frequency, TF over GST control) | 1.31 fold enrichment (6-mer frequency, TF over GST control) | 1.37 fold enrichment (6-mer frequency, TF over GST control) | 1.24 fold enrichment (6-mer frequency, TF over GST control) | 1.22 fold enrichment (6-mer frequency, TF over GST control) | 1.27 fold enrichment (6-mer frequency, TF over GST control) | 1.3 fold enrichment (6-mer frequency, TF over GST control) | 1.23 fold enrichment (6-mer frequency, TF over GST control)
6 | ACCGAT | 1.14 fold enrichment (6-mer frequency, TF over GST control) | 1.12 fold enrichment (6-mer frequency, TF over GST control) | 1.2 fold enrichment (6-mer frequency, TF over GST control) | 1.07 fold enrichment (6-mer frequency, TF over GST control) | 1.17 fold enrichment (6-mer frequency, TF over GST control) | 1.16 fold enrichment (6-mer frequency, TF over GST control) | 1.1 fold enrichment (6-mer frequency, TF over GST control) | 1.13 fold enrichment (6-mer frequency, TF over GST control) | 1.04 fold enrichment (6-mer frequency, TF over GST control)
7 | AAGTAA | 1.17 fold enrichment (6-mer frequency, TF over GST control) | 1.25 fold enrichment (6-mer frequency, TF over GST control) | 1.3 fold enrichment (6-mer frequency, TF over GST control) | 1.25 fold enrichment (6-mer frequency, TF over GST control) | 1.27 fold enrichment (6-mer frequency, TF over GST control) | 1.3 fold enrichment (6-mer frequency, TF over GST control) | 1.34 fold enrichment (6-mer frequency, TF over GST control) | 1.22 fold enrichment (6-mer frequency, TF over GST control) | 1.27 fold enrichment (6-mer frequency, TF over GST control)
8 | AAGTCC | 1.21 fold enrichment (6-mer frequency, TF over GST control) | 1.31 fold enrichment (6-mer frequency, TF over GST control) | 1.18 fold enrichment (6-mer frequency, TF over GST control) | 1.35 fold enrichment (6-mer frequency, TF over GST control) | 1.23 fold enrichment (6-mer frequency, TF over GST control) | 1.27 fold enrichment (6-mer frequency, TF over GST control) | 1.36 fold enrichment (6-mer frequency, TF over GST control) | 1.28 fold enrichment (6-mer frequency, TF over GST control) | 1.27 fold enrichment (6-mer frequency, TF over GST control)
